About 14,000 (4.5%) of roughly 310,000 compounds showed an effect of 50% or more. Effects have a minus sign here. Only a selection was taken, and strong results are over-represented in it overall.
These molecules were tested against human ether-à-go-go-related gene (hERG) potassium channel (human, UniProt Q12809) (assay: primary screen, population patch clamp on CHO cells stably expressing hERG; higher = less effect of the substance).
Chain of human ether-à-go-go-related gene (hERG) potassium channel (Q12809 whole entry, looked up): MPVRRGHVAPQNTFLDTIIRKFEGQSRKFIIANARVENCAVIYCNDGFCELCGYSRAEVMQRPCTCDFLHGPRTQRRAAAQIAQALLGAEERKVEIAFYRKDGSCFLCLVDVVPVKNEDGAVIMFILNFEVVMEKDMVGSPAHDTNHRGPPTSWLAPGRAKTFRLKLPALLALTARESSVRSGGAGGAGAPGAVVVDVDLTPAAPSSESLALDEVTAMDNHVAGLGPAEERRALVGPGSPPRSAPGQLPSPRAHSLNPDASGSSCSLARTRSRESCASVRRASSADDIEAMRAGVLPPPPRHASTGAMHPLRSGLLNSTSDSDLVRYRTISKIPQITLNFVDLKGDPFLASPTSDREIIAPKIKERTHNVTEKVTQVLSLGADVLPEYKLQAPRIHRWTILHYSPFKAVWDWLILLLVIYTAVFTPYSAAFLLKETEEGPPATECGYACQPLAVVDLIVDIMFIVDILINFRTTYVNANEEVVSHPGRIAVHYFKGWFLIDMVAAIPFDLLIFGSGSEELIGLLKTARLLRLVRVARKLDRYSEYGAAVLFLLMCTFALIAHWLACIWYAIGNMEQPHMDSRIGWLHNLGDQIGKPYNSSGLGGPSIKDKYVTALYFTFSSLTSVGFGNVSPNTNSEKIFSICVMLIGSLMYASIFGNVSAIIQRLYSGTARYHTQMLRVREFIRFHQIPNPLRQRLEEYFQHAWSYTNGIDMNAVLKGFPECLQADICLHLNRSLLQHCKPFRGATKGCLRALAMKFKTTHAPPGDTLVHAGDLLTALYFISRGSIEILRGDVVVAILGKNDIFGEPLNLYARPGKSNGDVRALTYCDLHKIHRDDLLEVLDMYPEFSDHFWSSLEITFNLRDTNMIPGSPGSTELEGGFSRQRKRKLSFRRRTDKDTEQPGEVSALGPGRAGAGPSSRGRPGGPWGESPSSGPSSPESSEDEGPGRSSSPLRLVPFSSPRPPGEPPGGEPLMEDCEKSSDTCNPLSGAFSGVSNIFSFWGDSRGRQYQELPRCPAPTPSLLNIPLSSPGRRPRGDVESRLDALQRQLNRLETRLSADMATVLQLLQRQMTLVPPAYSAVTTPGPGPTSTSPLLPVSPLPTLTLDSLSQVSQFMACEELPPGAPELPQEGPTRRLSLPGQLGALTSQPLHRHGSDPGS
In the case of O=c1[nH]c(=O)n(-c2ccc(F)cc2)c(O)c1/C=C1\C=Nc2ccccc21, the “hERG current change (%, negative = inhibition) at 10uM” value was 6.63%. COc1ccc(C2CC(c3cccs3)=NN2C(=O)CSc2nncn2C)cc1OC (stereo not shown) was tested, and the “hERG current change (%, negative = inhibition) at 10uM” value was 4.67%. For Cc1ccn2c(=O)nc(SCC(=O)c3ccc(Cl)cc3)nc2c1, the “hERG current change (%, negative = inhibition) at 10uM” value was -31.2%. CN1CCN(C(=O)CN(Cc2ccccc2)S(C)(=O)=O)CC1 was tested, and the “hERG current change (%, negative = inhibition) at 10uM” value was 25.7%. For CCOC(=O)C1CCN(S(=O)(=O)c2ccc(OC)c(C(=O)N3CCCCC3)c2)CC1, the “hERG current change (%, negative = inhibition) at 10uM” value was 12.5%. In the case of O=C(Cc1ccccc1)N1CCCC(c2nc(-c3ccc(S(=O)(=O)N4CCCC4)cc3)no2)C1 (stereo not shown), the “hERG current change (%, negative = inhibition) at 10uM” value was -9.11%. In the case of CCOS(=O)(=O)[O-].CC[n+]1c(/C=C/Nc2ccccc2)oc2ccc(OC)cc21, the “hERG current change (%, negative = inhibition) at 10uM” value was -77.2%. For Cc1cc2c(C)nc(N/N=C/c3ccccc3)nc2o1, the “hERG current change (%, negative = inhibition) at 10uM” value was -27.6%. C=CCC1NS(=O)(=O)OC2CCCC12 (stereo not shown) was tested, and the “hERG current change (%, negative = inhibition) at 10uM” value was 10.6%. In the case of CCOc1ccc(CN(C)CCc2ccccn2)cc1.O=C(O)C(=O)O, the “hERG current change (%, negative = inhibition) at 10uM” value was -77.8%. For COc1ccccc1C(=O)NC(=O)COC(=O)c1ccc(Cl)cc1[N+](=O)[O-], the “hERG current change (%, negative = inhibition) at 10uM” value was 21.6%. Cc1ccc(Cl)cc1NC(=O)CC1NCCNC1=O (stereo not shown) was tested, and the “hERG current change (%, negative = inhibition) at 10uM” value was 13.6%. For CCOC(=O)C1(CCOc2ccccc2)CCN(C(C)CSC)CC1 (stereo not shown), the “hERG current change (%, negative = inhibition) at 10uM” value was -55.3%. For CC(C)CC(=O)Nc1ccc2c(c1)nc(CCN1CCCCC1)n2C, the “hERG current change (%, negative = inhibition) at 10uM” value was -9.9%. With Fc1cccc(Cc2noc(CN3CCOCC3)n2)c1 the “hERG current change (%, negative = inhibition) at 10uM” value was 11.4%. In the case of C=CCSc1n[nH]c(-c2ccc(OCCCC)cc2)n1, the “hERG current change (%, negative = inhibition) at 10uM” value was -7.32%. O=C(Cn1c(NCCO)nc2ccccc21)N1CCN(Cc2ccccc2)CC1 was tested, and the “hERG current change (%, negative = inhibition) at 10uM” value was -9.47%. For Cc1cc(NC(=O)/C=C/c2cccc(Cl)c2)n(-c2nc3ccccc3[nH]2)n1, the “hERG current change (%, negative = inhibition) at 10uM” value was -1.83%. In the case of O=C(CN1CCCCCC1)N/N=C/c1ccc(Cl)c(Cl)c1, the “hERG current change (%, negative = inhibition) at 10uM” value was -60%. With Cc1ccc(S(=O)(=O)NC(CCc2ccccc2)CC(=O)C(C)(C)C)cc1 (stereo not shown) the “hERG current change (%, negative = inhibition) at 10uM” value was -0.463%. O=C(COC(=O)C1CCN(c2ccc(C(F)(F)F)cn2)CC1)c1ccc(F)cc1 was tested, and the “hERG current change (%, negative = inhibition) at 10uM” value was -0.831%. In the case of N#C/C(=C\c1ccc(F)cc1)C(=O)Nc1ccccn1, the “hERG current change (%, negative = inhibition) at 10uM” value was 2.68%. In the case of O=C(c1cccs1)N(Cc1ccc(Cl)cc1)C1CCS(=O)(=O)C1 (stereo not shown), the “hERG current change (%, negative = inhibition) at 10uM” value was -41.9%. For Cc1ccc2sc(N(CCCN(C)C)C(=O)c3ccc(S(=O)(=O)N(C)Cc4ccccc4)cc3)nc2c1C.Cl, the “hERG current change (%, negative = inhibition) at 10uM” value was -20%. For Cc1cc(Br)c(NC(=O)COC(=O)CSc2nnc(-c3ccc(Cl)cc3)o2)c(Br)c1, the “hERG current change (%, negative = inhibition) at 10uM” value was 1.39%. For CCOC(=O)N1CCC(=NNc2ccnc3cc(Cl)ccc23)CC1, the “hERG current change (%, negative = inhibition) at 10uM” value was -32.5%. For COc1ccc(S(=O)(=O)N2CCN(CC(=O)Nc3cc(Cl)ccc3Cl)CC2)cc1, the “hERG current change (%, negative = inhibition) at 10uM” value was -7.44%. In the case of CN(CCCC1CCCC1)C(=O)CCc1nnc(-c2ccccc2)o1, the “hERG current change (%, negative = inhibition) at 10uM” value was -22.7%. C=CCn1c(SCC(=O)Nc2ccccc2)nc2scc(-c3cccs3)c2c1=O was tested, and the “hERG current change (%, negative = inhibition) at 10uM” value was 8.69%. With CC(C)C(c1nnnn1C1CCCCC1)N1CCc2ccccc2C1 (stereo not shown) the “hERG current change (%, negative = inhibition) at 10uM” value was 2.91%. With Cc1nnc(C)n1/N=C/c1cc(Br)ccc1O the “hERG current change (%, negative = inhibition) at 10uM” value was 9.86%. With Cc1ccc(S(=O)(=O)Nc2ccc3nc(-c4cccn4C)[nH]c3c2)cc1 the “hERG current change (%, negative = inhibition) at 10uM” value was -79.3%. With CCN(CC)C(=O)C1CCCN(Cc2ccc3c(c2)OCO3)C1 (stereo not shown) the “hERG current change (%, negative = inhibition) at 10uM” value was 10%. For CC(=O)N1CCN(C(=O)COc2ccccc2C(=O)Nc2ccccc2)CC1, the “hERG current change (%, negative = inhibition) at 10uM” value was -53.2%. In the case of Cc1cccc(-c2ocnc2C(=O)Nc2ccccc2C(=O)N2CCCC2)c1, the “hERG current change (%, negative = inhibition) at 10uM” value was -37%. Cc1ccc(C(=O)c2cc([N+](=O)[O-])ccc2N2CC(C)OC(C)C2)cc1 (stereo not shown) was tested, and the “hERG current change (%, negative = inhibition) at 10uM” value was -0.127%. With O=C(Cn1ncc(N2CCCC2)c(Cl)c1=O)c1ccc(Cl)cc1 the “hERG current change (%, negative = inhibition) at 10uM” value was -21.2%. CCOC(=O)C1(CCc2ccccc2)CCN(C(C)CSC)CC1 (stereo not shown) was tested, and the “hERG current change (%, negative = inhibition) at 10uM” value was -66.6%. With Clc1ccc2c(c1)C(C1=NCCN1)c1ccccc1CS2.O=C(O)/C=C\C(=O)O (stereo not shown) the “hERG current change (%, negative = inhibition) at 10uM” value was -8.02%. For CCCc1nn(C)c2c(=O)[nH]c(-c3cc(S(=O)(=O)N(CCO)CCO)ccc3OCC)nc12, the “hERG current change (%, negative = inhibition) at 10uM” value was 0.59%. CC1c2c([nH]c3ccccc23)CCC1C(=O)O (stereo not shown) was tested, and the “hERG current change (%, negative = inhibition) at 10uM” value was 22.4%. O=C(c1ccccc1)N1N=C(c2ccccc2O)CC1c1ccccc1 (stereo not shown) was tested, and the “hERG current change (%, negative = inhibition) at 10uM” value was 6.88%. For COc1ccccc1-c1noc(CCC(=O)Nc2cc(C(F)(F)F)ccc2Cl)n1, the “hERG current change (%, negative = inhibition) at 10uM” value was -3.68%. In the case of CCC1=C(OC(=O)N(CC)CC)N2C(=O)OC(=NCc3ccccc3)[C@]2(C)[C@H]2C1=CC[C@H]1C(=O)NC(=O)[C@H]12, the “hERG current change (%, negative = inhibition) at 10uM” value was -6.14%. For COc1ccccc1NC(=O)C1CCCN(c2cc(C)nc3ncnn23)C1 (stereo not shown), the “hERG current change (%, negative = inhibition) at 10uM” value was -20.8%. CCN1CCN(Cc2cc(OC)c3c(c2)OCO3)CC1 was tested, and the “hERG current change (%, negative = inhibition) at 10uM” value was 9.99%. O=C(CN1CCN(c2ccc(Cl)cc2)CC1)c1ccccc1 was tested, and the “hERG current change (%, negative = inhibition) at 10uM” value was -6.33%. For COc1ccc(C(=O)NC2CC(C)(C)Cc3c2cnn3-c2ccccc2C)o1 (stereo not shown), the “hERG current change (%, negative = inhibition) at 10uM” value was -30.5%. For O=C(c1ccc(F)cc1)N1CCC(n2nnc3ccccc32)CC1, the “hERG current change (%, negative = inhibition) at 10uM” value was -33.3%. In the case of Nn1c(COc2ccccc2F)nnc1SCC(=O)NC1CCS(=O)(=O)C1 (stereo not shown), the “hERG current change (%, negative = inhibition) at 10uM” value was -7.72%. In the case of CC(C)Nc1oc(-c2cccc3ccccc23)nc1C#N, the “hERG current change (%, negative = inhibition) at 10uM” value was 2.18%. In the case of COc1ccc(-c2nc3cccc(C)n3c2NCc2ccco2)cc1OC, the “hERG current change (%, negative = inhibition) at 10uM” value was -42.2%. For Cc1noc(/C=C/c2cccs2)c1S(=O)(=O)N1CCC(C(=O)NCCCN2CCCC(C)C2)CC1 (stereo not shown), the “hERG current change (%, negative = inhibition) at 10uM” value was -44.5%. CCC(=O)Nc1cc(-c2cc3ccccc3oc2=O)ccc1OC was tested, and the “hERG current change (%, negative = inhibition) at 10uM” value was -29.6%. O=C(c1cc(-c2ccncc2)nc2ccccc12)N1CCN(c2ccccn2)CC1 was tested, and the “hERG current change (%, negative = inhibition) at 10uM” value was -63.5%. COc1cccc(C2C(C(=O)Nc3ccc(C)cc3C)=C(C)Nc3ncnn32)c1OC (stereo not shown) was tested, and the “hERG current change (%, negative = inhibition) at 10uM” value was 7.02%. For CC(C)CCN1CCN(C/C=C/c2ccco2)CC1CCO (stereo not shown), the “hERG current change (%, negative = inhibition) at 10uM” value was -57.1%. In the case of CC1CCN(CC(O)COC2CC(C)CC(C)(C)C2)CC1.Cl (stereo not shown), the “hERG current change (%, negative = inhibition) at 10uM” value was -54.5%.
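Further: peak tail current of the secondary pulse compared with the same well before compound.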
